This is a sample that favours compounds with a hit; in the whole collection about 6.6% have one here.
KB-V1 cytotox = kills drug-selected multidrug resistant KB-V1 cells. 400,000 compounds, 3.4% hits. KB-V1 MDR cells viability, CellTiter-Glo, 72 h. Potency, µM (highest dose often 46.1 µM), usual class: cytotoxic; note: % is set by controls: 0 for no effect and ±100 for the full control effect; nearly all actives have a fitted effect of over 60% in size
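KB-V1, DMEM (no phenol red) + 10% FBS; cpd pin-transferred, titration series; 72 h, 37 degrees C; CellTiter-Glo, luminescence. Data normalized, curve-fit.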
HT1080NT lethal = kills 2HG-producing HT-1080-NT fibrosarcoma cells; HT-1080-NT fibrosarcoma viability, CellTiter-Glo ATP luminescence, 48 h; Potency, µM (doses to about 46.1 µM), inactives show at the top dose activity, negative = less viability, usual class: cytotoxic; 360,000 compounds, 1.6% hits; AID 686970;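 note: NT is the 2HG producing partner of a matched IDH1 knockdown line; 0% = DMSO-treated cells and -100% = media-only wells without cells; nearly all actives have a fitted effect of over 55% in size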
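HT-1080-NT; 750 cells/well; 5% FBS RPMI; 48 h compound, 37 degrees C; CellTiter-Glo luminescence; curve fitting and curve-class assignment.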
HepG2 viability = counter-screen for TGF-b inhibitors: cytotoxicity in HepG2 cells; HepG2 CAGA-GFP viability, ATP luminescence, 18 h; Potency, µM (top dose mostly 46.1 µM), without a hit: top-dose activity change, negative = cytotoxicity, hits mostly cytotoxic; 410,000 compounds, 0.76% hits; AID 588856
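HepG2 CAGA-GFP cells (1000/well, DMEM with 1% FBS) received compound, then TGF-beta at 500 pg/mL final, and were incubated 18 hours at 37 degrees C. Viability was read by CellTiter-Glo luminescence. Media-only wells were set as complete cell-killing and DMSO as no toxicity.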
TGFb SMAD3 inh = TGF-b pathway inhibition; HepG2 CAGA-GFP TGF-b/SMAD3 reporter, GFP fluorescence, 18 h; TGF-beta stimulated, 500 pg/mL final; AID 588855; 410,000 compounds, 1.2% hits; Potency, µM (titrated, usually from 46.1 µM), inactives show at the top dose activity, negative = inhibition, hits mostly inhibitors; note: % is set by controls: 0 for no effect and ±100 for the full control effect; nearly all actives have a fitted effect of over 65% in size
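First, reporter cells (HEPG2 CAGA-GFP) rested 2 h at 37 degrees C. Next, compounds were pinned in and TGF-beta added to 500 pg/mL final. After 18 h, GFP was imaged per cell and summed per well.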
KB-3-1 tox = kills parental KB-3-1 adenocarcinoma cells; KB-3-1 viability, CellTiter-Glo ATP luminescence, 72 h; Potency, µM (highest dose often 46.1 µM), hits mostly cytotoxic; 400,000 compounds, 1.4% hits; AID 1347075; note: % is set by controls: 0 for no effect and ±100 for the full control effect; nearly all actives have a fitted effect of over 60% in size
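Using CellTiter-Glo luminescence, growth of non-resistant KB-3-1 adenocarcinoma cells is assessed 72 h after pin-tool compound addition at 37 °C. Normalized responses across the concentration series yield fitted curves.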
HT1080 IDH1KD tx = HT-1080 IDH1 knockdown cell toxicity (counter line) | 360,000 compounds, 2% hits | Potency, µM (highest dose often 46.1 µM), for the others: at the highest dose activity, negative = toxicity, actives largely listed as cytotoxic | AID 686971 | HT-1080 IDH1 knockdown viability, ATP luminescence, 48 h;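 note: 0% = DMSO wells and -100% = cell-free medium wells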
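In this qHTS, HT-1080 cells depleted of IDH1 are exposed for 48 h at 37 °C to compound titrations. Toxicity is scored from CellTiter-Glo luminescence, with DMSO as full viability and medium alone as none.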
* hit, by the source's call; ! = a repeat was not active. Calls come from the whole dose curve; as a rule, active = well fitted curve in the direction sought with a large enough effect; inconclusive = small, poorly fitted or top-dose-only effect, or another doubt; inactive = no such curve, though single readings can be large; an effect the other way counts as inactive or inconclusive. Potency is the fitted concentration of half-maximal effect.

Cc1ccc(-n2nc(C)c(NC(=O)CCl)c2C)cc1C was read as KB-V1 cytotox 16µM*, HT1080NT lethal inconclusive, HepG2 viability -68%, TGFb SMAD3 inh inconclusive, KB-3-1 tox 9.2µM* and HT1080 IDH1KD tx inconclusive.
O=C(NCc1cccnc1)NC1(C(F)(F)F)Oc2ccc(Cl)cc2O1 (configuration not stated) was read as KB-V1 cytotox 3.3µM*, HT1080NT lethal -27%, HepG2 viability -51%, TGFb SMAD3 inh inconclusive, KB-3-1 tox inconclusive and HT1080 IDH1KD tx inconclusive.
`COC(=O)c1cc(S(=O)(=O)N(Cc2ccccc2)C(C)(C)C)c[nH]1` gave KB-V1 cytotox inactive, HT1080NT lethal inconclusive, HepG2 viability -22%, TGFb SMAD3 inh -4%, KB-3-1 tox inconclusive and HT1080 IDH1KD tx 23µM*.
`CC1CCCN(CCOCCOc2ccc(Cl)cc2Br)C1` (configuration not stated) gave KB-V1 cytotox 16µM*, HT1080NT lethal 22µM*, HepG2 viability -37%, TGFb SMAD3 inh inconclusive, KB-3-1 tox inconclusive and HT1080 IDH1KD tx 11µM*.
For CCc1ccc(NC(=O)c2sc3ncnc(N(C)C4CCCCC4)c3c2C)cc1 the results were KB-V1 cytotox inactive, HepG2 viability -13%, TGFb SMAD3 inh 1% and KB-3-1 tox inactive.
Screening COc1ccccc1NC(=O)c1sc2nc3c(c(C(F)(F)F)c2c1N)CN(C(C)=O)CC3 returned KB-V1 cytotox inactive, HepG2 viability -29%, TGFb SMAD3 inh 110% and KB-3-1 tox inactive.
COCCCn1c(=O)c2sccc2n(Cc2ccccc2)c1=O was read as KB-V1 cytotox inactive, HT1080NT lethal -2%, HepG2 viability -10%, TGFb SMAD3 inh -5%, KB-3-1 tox inactive and HT1080 IDH1KD tx -8%.
Screening COc1ccc(-c2nc(C#N)c(N3CCCCCC3)o2)cc1OC returned KB-V1 cytotox 8.2µM*, HT1080NT lethal -3%, HepG2 viability 3%, TGFb SMAD3 inh -18%, KB-3-1 tox inactive and HT1080 IDH1KD tx -4%.
Screening CCCCCc1cc(=O)oc2c(C(CCN3CCCCC3)c3cc(OC)c(OC)c(OC)c3)c(OC)cc(OC)c12 (configuration not stated) returned KB-V1 cytotox inconclusive, HT1080NT lethal 21µM*, HepG2 viability 13µM*, TGFb SMAD3 inh 16µM*, KB-3-1 tox inconclusive and HT1080 IDH1KD tx inconclusive.
Screening C=CCN1c2ccccc2Sc2cnccc21 returned KB-V1 cytotox inconclusive, HT1080NT lethal 0%, HepG2 viability -45%, TGFb SMAD3 inh inconclusive, KB-3-1 tox inactive and HT1080 IDH1KD tx 2%.
CCCCOc1ccc(C(=O)Nc2cccc(-c3nc4cccnc4s3)c2)cc1 was read as HepG2 viability -33% and TGFb SMAD3 inh -1%.
Screening Cc1ccc2nc(Cl)c3cc(C(=O)NCCCN4CCC(C)CC4)sc3c2c1 returned KB-V1 cytotox inactive, HepG2 viability 2%, TGFb SMAD3 inh -6% and KB-3-1 tox inactive.
`CC(C)c1ccc(N2C(=O)CSC23C(=O)N(Cc2ccccc2F)c2ccccc23)cc1` (configuration not stated) gave KB-V1 cytotox inconclusive, HepG2 viability 1%, TGFb SMAD3 inh 6% and KB-3-1 tox inconclusive.
CCOC(=O)N1CCN(C(=O)C(C)N(c2ccccc2)S(C)(=O)=O)CC1 (configuration not stated) was read as KB-V1 cytotox inactive, HT1080NT lethal 6%, HepG2 viability 0%, TGFb SMAD3 inh 0%, KB-3-1 tox inactive and HT1080 IDH1KD tx 10%.
Screening COc1cc(-c2c(-c3cc(OC)c(OC)c(OC)c3)noc2C)ccc1F returned KB-V1 cytotox 0.41µM*, HT1080NT lethal 0.13µM*, HepG2 viability -25%, TGFb SMAD3 inh inconclusive, KB-3-1 tox 0.33µM*! and HT1080 IDH1KD tx 0.33µM*.
For COc1cc2c(cc1NC(=O)c1cccc(Br)c1)CCCC2 the results were KB-V1 cytotox inactive, HT1080NT lethal 1%, HepG2 viability -28%, TGFb SMAD3 inh 8%, KB-3-1 tox inactive and HT1080 IDH1KD tx -6%.
